This passage reports growth results from PubChem BioAssay (NCI).

The panel holds about 83,000 compounds, 20% with a hit somewhere; the sample as a whole holds those more often.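 Compound tested at a single concentration for 48 hours in 96-well plates; a percent growth value below 10 was scored as active.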 Unmarked numbers belong to inactive results. Active and inactive are the calls of the source.

The subject of this assay is IGROV1 ovarian. Briefly: NCI-60 one-dose screen, 48 h (100 = growth as untreated, 0 = no growth, -100 = all killed). Particulars: 10 µM unless noted. As to the method:
Growth inhibition of the IGROV1 human tumor cell line is measured as a screen for anti-cancer activity. Cells are grown in 96 well plates and exposed to the test compound for 48 hours. Compounds are tested at a single concentration, which is 10^-5 M for most compounds. The reported endpoint is percent growth (GI% or GIPRCNT), where numbers from 0 - 100% represent growth inhibition, and numbers from -100% - 0 represent cell death. For example, a value of 40 represents 60% growth inhibition. A value of 0 means no net growth occurred over the course of the experiment. A value of -40 indicates 40% of cells at the beginning of the experiment died by the end of the experiment. A value of -100 means all cells are dead at the end of the experiment.
NCI-60 Human Tumor Cell Lines Screen was performed using the standard one-dose NCI protocol, which is described in more detail at https://dtp.cancer.gov/discovery_development/nci-60/default.htm.
Compounds with GIPRCNT values below 10 were considered active. Activity score was based on GIPRCNT using the following formula: […]
Score is 0 for GIPRCNT values of 100 or above, 50 for GIPRCNT values of 0, and 100 for GIPRCNT values of -100.
On to `CCOc1nc(-c2ccccc2)cc2c(O)c(C(=O)N/N=C/c3ccccc3O)[nH]c(=O)c12`, for which the growth is 50.1%. The figure for `COC(=O)c1c[n+]([O-])ccc1OC` is 107%; for `CCc1ccc(C(=Nc2ccc(N(C)C(=O)CN3CCN(C)CC3)cc2)c2c(O)[nH]c3ccc(C(=O)OC)cc23)cc1` it is -65.4% (active).

Take `BrCCCOc1ccc(Oc2ccc(OCCCBr)cc2)cc1`: the growth was 97.7%. Turning to `CC1CCCCC[N+]12CCCC2` (stereo not given), the growth was 102%.

In the case of `Clc1ccc(N/N=C/c2ccccn2)nc1`, the growth is 11.2%. The figure for `CC[C@@H](C)/C=C(C)/C=C/C(=O)c1c(O)c(-c2ccc(OC(=O)[C@@]34CC[C@@](C)(C(=O)O3)C4(C)C)cc2)cn(O)c1=O` is -18.6% (active). With `CCOC(=O)C1C(=O)C(=O)N(C(C)C)C1C(=O)OCC` (stereo not given) the figure was 110%. The figure for `O=C(N/N=C/c1ccccc1Cl)c1cccc2ccccc12` is 106%; for `CN(C)CCOC(=O)C(C)(C)C` it is 106%; for `COc1cccc(-c2cc(-c3cc4ccccc4oc3=O)nc(N)n2)c1` it is 70%. As to `Cc1nnc(/N=C2\NC(=O)/C(=C/C=C/c3ccccc3)S2)s1`, the growth was 51.8%. Regarding `CC(=O)c1nn(-c2ccc(C)cc2)cc1C(=O)c1cc2c(ccc3ccccc32)oc1=O`, the growth is 88%. With `Cc1ccc(C(=O)Nc2ccc(CN3CCN(C)CC3)c(C(F)(F)F)c2)cc1C#Cc1cnc(N)c2ccc(F)cc12` the figure was -82.9% (active).

Consider `OCCN1CCCN(CCCN2c3ccccc3Sc3ccc(C(F)(F)F)cc32)CC1`, for which the growth was 41.3%. Turning to `C=C(C)C(C(=O)OCC)(C(=O)OCC)C(C)C`, the growth is 117%. For `C[n+]1c2ccccc2c(Nc2ccc(NS(=O)(=O)CCCCN=C(N)N)cc2)c2ccc(N)cc21`, the growth is 45.9%.

`COc1ccc(CN2C(=O)/C(=C\C(=O)c3ccc(OCCN4CCCC4)cc3)c3ccccc32)cc1`: the growth was 81.4%. Take `O=C(Nc1ccc(-n2cc(-c3ccncc3)c(-c3ccc(Cl)c(O)c3)n2)cc1)c1ccc(Cl)c(C(F)(F)F)c1`: the growth was 27.5%. The figure for `O=C1C(Cl)=C(SC2=NCCN2)C(=O)c2ccccc21` is 49.9%.

On to `CC1(C)NC(=S)NC1=O`, for which the growth was 116%. For the compound `CN1NC(c2ccccc2)NN(C)C1=O`, the growth is 109%.

Regarding `COc1ccc(-n2nnnc2-c2cn[nH]c2C(F)(F)F)cc1`, the growth was -28.4% (active).

Regarding `c1ccc(Nc2ccccn2)cc1`, the growth is 101%. With `O=C1N/C(=N\c2nnc(-c3ccc(O)cc3)s2)S/C1=C\c1ccccc1O` the figure was 99.1%; with `COc1ccc(-c2cn3ccnc3c(-c3ccc4ncn(C5CCCCC5)c4c3)n2)cc1`, 46.6%. The figure for `CC(C)(C)C(=O)CCCCCCCC/C=C/CCCC(O)c1ccco1` (stereo not given) is 116%; for `O=c1c2c(c3ccccc3n1-c1ccccc1)NC(=S)NC2c1ccc(Cl)cc1` (stereo not given) it is 40.1%; for `CCCCCCCCc1ccc(CCC(N)(CO)CO)cc1` it is -37.9% (active). As for `Cc1ccc2c(O)c(O)cc(NC(C)CCCN)c2n1` (stereo not given), the growth is 86.3%. The figure for `CCC(C)CC(N)O` (stereo not given) is 118%; for `COc1cc(-c2nc3c(c(C)nc4c3nnn4-c3ccccc3)c(=O)o2)cc(OC)c1OC` it is 112%; for `COc1ccc(/C=C/C(=O)/C=C/c2cc3ccccc3[nH]c2=O)cc1` it is 130%. The figure for `COc1ccc(Cn2cc3c(c2-c2ccccc2)CCc2cnoc2-3)cc1N` is 3.29% (active); for `COc1cc(-c2nn(-c3ccc(NC(=O)Nc4cc(C(F)(F)F)cc(C(F)(F)F)c4)cc3)cc2-c2ccncc2)ccc1Cl` it is 8.43% (active); for `COc1ccc2c(c1)/C(=C1/S/C(=N/c3nnc(C)s3)NC1=O)C(=O)N2Cc1ccc(Br)cc1` it is 40.9%. As for `CC(O)CN(CC(C)O)N(CC(C)O)CC(C)O` (stereo not given), the growth is 113%.

On to `O=C(/C=C1\C(=O)N(Cc2ccc([N+](=O)[O-])cc2)c2ccccc21)c1ccc(OCCN2CCCC2)cc1`, for which the growth was 74.9%. For `COC(=O)/C=C/c1cc(O)c2oc(-c3ccc(O)c(O)c3)c(C(=O)OC)c2c1`, the growth is 32.4%. `CC(C)(C)C(=O)OCOP(=O)(OCOC(=O)C(C)(C)C)C1CC(O)N(O)C1=O` (stereo not given): the growth is 3.72% (active).
